Compound activity (PubChem BioAssay)
Sampled rows, rich in hits. Any-hit rate of the full collection: about 21%.
Pf growth 96h – Primary qHTS for delayed death inhibitors of the malarial parasite plastid, 96 hour incubation; P. falciparum luciferase reporter growth, 96 h; 6.9% of 320,000 active; Potency, µM (top dose mostly 28.7 µM), for inactives: at the top dose activity change, negative = inhibition, actives largely listed as inhibitors; note: potency is the fitted concentration of half-maximal effect; % is set by controls: 0 for no effect and ±100 for the full control effect
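Readout is luminescence from an integrated firefly luciferase in P. falciparum. Red cells, 2% hematocrit and 0.05% parasitemia final, were cultured with compound through two parasite generations (96 hours) at 37 C, 5% CO2.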
Shiga toxin inh – A qHTS for Small Molecule Inhibitors of Shiga Toxin; Vero cells, Shiga toxin protein synthesis inhibition reporter; inhibition, % at 38.7 µM; 9.2% of 290,000 active; AID 2315, 2010; in the data active = inhibition mostly above about 28%, no sharp cut-off; inactive = mostly below about 43%; note: 0% is about no effect
CHX counter – Cycloheximide Counterscreen for Small Molecule Inhibitors of Shiga Toxin. cell reporter, cycloheximide protein synthesis inhibition counterscreen. 12% of 300,000 active. max response, %. AID 2314, 2010; in the data active = max response mostly above about 13%, no sharp cut-off; inactive = mostly below about 14%; note: read at 38.3 µM for the half of the compounds with a filed dose; 0% is about no effect
NS1 function inh – qHTS Assay for Inhibitors of Influenza NS1 Protein Function | 0.4% of 270,000 active | Potency, µM (top dose mostly 46.1 µM), inactives show at the top dose activity, positive = more growth | AID 2326, 2010; calls by dose curve; note: potency is the fitted concentration of half-maximal effect; actives are rising curves; nearly all actives have a fitted effect of over 50% in size
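Read-out: OD600 growth recovery of NS1-expressing budding yeast. Cells grown overnight at 30C in -URA glucose medium, washed, resuspended and diluted 1:100 in 2% galactose assay medium, pH 6.0. Same strain lacking NS1 served as positive control.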
FBPA Giardia inh – qHTS Assay for Inhibitors of Fructose-1,6-bisphosphate Aldolase from Giardia Lamblia; AID 2451, 2010; Potency, µM (doses to about 59.6 µM), inactives show top-dose activity, negative = inhibition, hits mostly inhibitors; purified Giardia FBPA; 0.71% of 290,000 active; note: potency is the fitted concentration of half-maximal effect; % is set by controls: 0 for no effect and ±100 for the full control effect; nearly all actives have a fitted effect of over 55% in size
Target sequence (A8B2U2 whole entry, looked up): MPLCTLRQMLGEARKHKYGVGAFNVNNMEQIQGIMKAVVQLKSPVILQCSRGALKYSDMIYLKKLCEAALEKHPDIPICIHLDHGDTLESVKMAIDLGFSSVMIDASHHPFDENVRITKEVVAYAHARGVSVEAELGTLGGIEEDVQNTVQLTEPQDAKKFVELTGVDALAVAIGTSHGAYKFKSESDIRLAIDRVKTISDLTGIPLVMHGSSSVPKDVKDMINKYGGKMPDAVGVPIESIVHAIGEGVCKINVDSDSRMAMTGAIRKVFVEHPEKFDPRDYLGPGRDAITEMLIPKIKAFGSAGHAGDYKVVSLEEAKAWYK
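40 nM FBPA preincubated 10 min at RT with compound (up to 57.5 uM final), then substrate plus GAPDH/TPI/NAD/arsenate coupling and diaphorase/resazurin added. Fluorescence read after 20 min at RT, 525/598 nm.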
Pf growth 48h – Primary qHTS for delayed death inhibitors of the malarial parasite plastid, 48 hour incubation; Potency, µM (titrated, usually from 28.7 µM), for inactives: top-dose activity change, negative = inhibition, actives largely listed as inhibitors; AID 504832, 2011; 5.9% of 310,000 active; P. falciparum luciferase growth in erythrocytes, 48 h; note: potency is the fitted concentration of half-maximal effect; % is set by controls: 0 for no effect and ±100 for the full control effect
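A one-generation exposure of luciferase-tagged malaria parasites in RPMI 1640/Albumax erythrocyte culture, 37 C and 5% CO2. Inhibition is inferred from decreased luminescence after adding detection reagent.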
The depositor's hits bear a star; ? = inconclusive; nt = not tested or not shown; [ ] = remark or other dose. Unless noted, calls come from the whole dose curve; as a rule, active = well fitted curve in the direction sought with a large enough effect; inconclusive = small, poorly fitted or top-dose-only effect, or another doubt; inactive = no such curve, though single readings can be large; an effect the other way counts as inactive or inconclusive.

SMILES	Pf growth 96h	Shiga toxin inh	CHX counter	NS1 function inh	FBPA Giardia inh	Pf growth 48h
CS(=O)(=O)N1CCC2(CC1)CN(C(=O)Nc1cccc(C#N)c1)C2	nt	nt	nt	nt	8%	nt
COc1cccc(NS(=O)(=O)c2ccc3c(c2)CCCN3C(C)=O)c1	-28%	3	-3	-6%	4%	nt
CCOC(=O)C1=C(Cc2ccc(C)cc2)C(=O)c2ccccc2C1=O	2.3µM*	10	19*	-190%	4µM*	nt
Cc1cccc(/C(N)=N/OC(=O)Cc2cccc3ccccc23)c1	?	28	20*	-50%	-4%	-25%
Cc1cc(=O)[nH]c(N/N=C/c2ccccn2)n1	?	-34	14*	6%	?	2.9µM*
O=C(CCN1N=C(c2ccccc2)CCC1=O)NCC1CCCO1 (stereo unspecified)	3.7µM*	-7	-3	7%	nt	13%
O=C(NCCCn1ccnc1)c1ccc(Cl)s1	-13%	-12	-2	4%	nt	22%
O=C(O)c1ccc(N=Nc2c(O)[nH]c3ccccc23)cc1	?	56*	39*	3%	-5%	?
COc1cc(/C=C/C(=O)N2CCN(CC(O)COc3ccccc3)CC2)cc(OC)c1OC (stereo unspecified)	4.1µM*	-14	-3	-7%	-10%	?
COc1cccc(-c2cc(=O)c3cc(NC(=O)c4ccccc4)ccc3[nH]2)c1	?	-7	9	13%	-1%[89.2 µM]	?
Cc1cc(C=O)c(C)n1-c1sc2c(c1C(=O)O)CCCC2	?	-2	-1	17%	17%	-8%
Cc1ccccc1N(C(=O)Cc1c[nH]c2ccccc12)C(C(=O)NC1CCCCC1)c1ccco1 (stereo unspecified)	-4%	22	-4	8%	2%	?
N[C@@H](CC1=CS(=O)(=O)c2ccc(Cl)cc21)C(=O)O	nt	nt	nt	8%	nt	nt
CCOC(=O)[C@H](CCc1ccccc1)N[C@@H](C)C(=O)N1[C@H](C(=O)O)C[C@H]2CCCC[C@@H]21	1%	nt	nt	nt	2%	3%
CC(C)(C)OC(=O)N/N=C\c1ccc([N+](=O)[O-])s1	7%	81*	58*	nt	-8%	?
CC(=O)c1ccc(Nc2cc(C)nc3ccccc23)cc1	?	37	18*	nt	7%	?
N/C(=N\OC(=O)c1ccc([N+](=O)[O-])cc1)c1cccnc1	-18%	117*	14*	-8%	0%	81%
O=c1ccc(-c2ccc(S(=O)(=O)NCC3CCN(Cc4ccccc4F)CC3)s2)n[nH]1	2.9µM*	-9	-2	-5%	nt	?
COc1ccccc1OCCn1nnc2ccccc21	5%	104*	34*	-2%	-2%	37%
CCN(CC)CCCCn1c(-c2ccccc2)nc2c(NCc3ccccc3)nc(C)nc21	nt	nt	nt	nt	7%	nt
CCC(=O)NC(=S)Nc1ccc(NC(=O)c2cccnc2)cc1	?	-16	2	2%	-1%	85%
Cc1cc2ccccn2c1C(=S)NC(=O)c1ccccc1	-24%	37*	16	-3%	10%	11%
O=C(OCc1nnc(-c2ccc(Cl)cc2)o1)c1ccncc1	3%	21	5	-64%	12%	13%
Cc1ccc(S(=O)(=O)N(CC(=O)NCc2ccncc2)Cc2ccc(F)cc2)cc1	-1%	-6	-4	-10%	-1%	-12%
CCOC(=O)c1c(C)[nH]c(C(=O)CC(=O)OC)c1C	16%	41	10	-1%	4%	16%
